From PubChem BioAssay (Tox21) come the findings set out here.

The structures appear in SMILES notation. Inconclusive results are not listed. Activity calls are given as the source filed them. Calls follow the shape of the full dose curve.
% is scaled to controls: 0 for no effect and ±100 for the full control effect.

The experiment in a line: qHTS assay to identify small molecule agonists of the NFkB signaling pathway - cell viability counter screen (AID 1159515). Also: nearly all actives have a fitted effect of over 55% in size. The note with it: NFkB-bla ME-180 viability, CellTiter-Glo luminescence, 5 h; series mostly up to 61 µM; activity, negative = cytotoxic: at the top concentration. From the text:
National Center for Advancing Translational Sciences [NCATS]
NIH Chemical Genomics Center [NCGC]
U.S. Environmental Protection Agency [EPA]
National Institutes of Environmental Health Sciences [NIEHS]
National Toxicology Program [NTP]
U.S. Food and Drug Administration [FDA]
Transcription factors and their stimulated target gene expression play pivotal roles across many cellular processes including responses to environmental stimuli. Proper regulation of associated pathways is critical to maintain cell health and function. Constitutive activation of transcription factor pathways has been implicated in tumors as it may block cellular functions such as apoptosis and lead to invasion and metastasis. One important transcription factor that stimulates gene expression in response to cytokines, UV radiation, and other stimuli is nuclear factor-kappa B (NFkB). To measure activation of the NFkB pathway, the CellSensor NFkB-bla ME-180 cell line (Life Technologies, Carlsbad, CA) that stably expresses beta-lactamase reporter gene under the regulation of a NF-kB response element was used. This assay allows measurement of the NFkB pathway activity induced by compounds in a ME-180 cell line. This system quantitates NF-kB activity using a FRET-based assay system where beta-lactamase expression disrupts FRET, allowing for fluorescent measurement of activity. This cell line has been used to screen the Tox21 10K compound library and to identify compounds that induce the NFkB pathway activity. The cytotoxicity of the Tox21 compound library against the NFkB-bla ME-180 cell line was tested in parallel by measuring cell viability using the CellTiter-Glo assay in the same wells.
Tox21 Assay Protocol Summary:
NFkB-bla ME-180 cells were dispensed at 2,000 cells/6 uL of assay medium per well into black wall/clear-bottom 1536-well plates using a Multidrop Combi (ThermoFisher Scientific, Waltham, MA) dispenser. After the assay plates were incubated at 37 C and 5% CO2 for an overnight, 23 nL of compounds dissolved in DMSO, positive controls or DMSO only was transferred to the assay plate by a Pintool station (Kalypsys, San Diego, CA). The assay plates were incubated at 37 C and 5% CO2 for 5 hr. One uL of LiveBLAzer B/G FRET substrate (Life Technologies) was added using a Flying Reagent Dispenser (Aurora Discovery, San Diego, CA) and the plates were incubated at room temperature for 1.5 hr. Fluorescence intensity (405 nm excitation, 460 nm and 530 nm emissions) was measured using an Envision plate reader (PerkinElmer, Shelton, CT). For cytotoxicity, 3 ul/well of CellTiter-Glo reagent was added into the assay plates using an FRD. After 30 min incubation at room temperature, the luminescence intensity was measured using a ViewLux plate reader (PerkinElmer).
A general note: qHTS replaces the single test concentration by a dilution series.
For `O=C(COCCOCCOCC(=O)Nc1c(I)cc(I)c(C(=O)O)c1I)Nc1c(I)cc(I)c(C(=O)O)c1I`, the “activity, negative = cytotoxic” value is 2.12% (inactive).
For the compound `C=CC(C)(O)CC/C=C(\C)CC` (stereo not given), the “activity, negative = cytotoxic” value was 0.724% (inactive).
Then `FC(F)(F)/C(=N\OCC1OCCO1)c1ccc(Cl)cc1`, with 4% (inactive); and `O=C(/C=C/c1ccccc1)NCCO`, with -9.01% (inactive).
Turning to `Nc1ccc(S(=O)(=O)Nc2ccccn2)cc1`, the “activity, negative = cytotoxic” value is 10.5% (inactive).
Then `CC(CC(=O)O)CC(C)(C)C` (stereo not given), with -5.19% (inactive); and `COC(/C=C(\C)CCC=C(C)C)OC`, with 1.36% (inactive); and `Cc1cccc(NC(=S)N(C)C)c1`, with -2.38% (inactive).
Then `C=C(C)[C@@H]1CC[C@@H](C)C[C@@H]1O`, with 8.34% (inactive).
As to `Cc1oc(=O)oc1CN1CCN(c2cc3c(cc2F)c(=O)c(C(=O)O)c2n3C(C)S2)CC1` (stereo not given), the “activity, negative = cytotoxic” value is 1.32% (inactive).
Then `CC(C)CCCC(C)CC=O` (stereo not given), with -9.33% (inactive).
Then `CC(=O)c1ccc(OCC(=O)N2CCCCC2)cc1`, with -17.3% (inactive); and `CC(=O)Nc1ncc([N+](=O)[O-])s1`, with 13.8% (inactive); and `Cc1nc([N+](=O)[O-])cn1-c1ccc([N+](=O)[O-])cc1`, with -26.4% (inactive).
Consider `CCCCC[Si](OCC)(OCC)OCC`, for which the “activity, negative = cytotoxic” value is 5.28% (inactive).
For `CO[Si](CCCS)(OC)OC`, the “activity, negative = cytotoxic” value is -1.14% (inactive).
In the case of `OC(CCN1CCCCC1)(c1ccccc1)c1ccccc1` it was -9.28% (inactive); in that of `CC(C)C(=O)Nc1cccc(C(F)(F)F)c1`, 0.453% (inactive); in that of `CC(C)(C)c1ccc(C=O)cc1`, -0.93% (inactive).
Then `CCS(=O)(=O)CCn1c([N+](=O)[O-])cnc1C`, with 2.3% (inactive).
As for `O=C(c1ccc2c(c1)C(=O)OC2=O)c1ccc2c(c1)C(=O)OC2=O`, the “activity, negative = cytotoxic” value is 3.73% (inactive).
On to `CCCCCCCCCCC`, for which the “activity, negative = cytotoxic” value was 8.78% (inactive).
In the case of `O=[Si]=O` it was -0.808% (inactive).
Then `CCCOCCOCCOCCO`, with 2.2% (inactive); and `O=S(=O)(O)c1cc(O)ccc1O`, with 0.679% (inactive).
Then `CCCO`, with -0.335% (inactive); and `CCNC(=O)NCCCOc1cccc(CN2CCCCC2)c1`, with -8.73% (inactive); and `c1ccccc1`, with -11.9% (inactive).
With `C[CH2][Ge]([Cl])([CH2]C)[CH2]C`, the “activity, negative = cytotoxic” value is 0% [at 78.8 µM] (inactive).
Then `CCCCCCCCCCCCOC(C)=O`, with -13.1% (inactive).
For the compound `CCCCCCCC/C=C\CCCCCCCC(=O)OC[C@@H](O)[C@H]1OC[C@H](O)[C@H]1O`, the “activity, negative = cytotoxic” value was 3.37% (inactive).
Then `CCCCCCCCCCCCCC(=O)OC`, with 2.87% (inactive).
For the compound `CCCCCC1CCCC(=O)O1` (stereo not given), the “activity, negative = cytotoxic” value was -6.72% (inactive).
Then `CC(C)COC(=O)/C=C/c1ccccc1`, with 2.86% (inactive); and `Cc1nc2n(c(=O)c1CCN1CCC(C(=O)c3ccc(F)cc3)CC1)CCS2`, with 8.14% (inactive); and `NC(=O)NC(=O)Cc1ccccc1`, with 7.99% (inactive).
On to `CCCCCCCCCCCCCCCC(=O)NCCO`, for which the “activity, negative = cytotoxic” value is 9.76% (inactive).
In the case of `C[C@H]1O[C@H](O[C@H]2[C@H](O)[C@@H](O)[C@@H](O[C@H]3[C@H](O)[C@@H](O)[C@H](O)O[C@@H]3CO)O[C@@H]2CO)[C@H](O)[C@@H](O)[C@@H]1N[C@H]1C=C(CO)[C@@H](O)[C@H](O)[C@H]1O` it was 19.2% (inactive); in that of `F[Si-2](F)(F)(F)(F)F`, 6.09% (inactive); in that of `O=C1CC[C@H](C(=O)N2CCCCC2)N1`, 0.855% (inactive).
